In the library only some 18% were active in any assay of this set; here they are far more common.
LDHA block: LDHA (human) enzyme inhibition. purified LDHA, NADH/diaphorase-resazurin fluorescence; stronger effect = lower value. activity change, % (values are at about 110 or 230 µM). hit rate 0.15% among 480,000; in the data active = activity change below about -30%; inconclusive = mostly about -25% to -30%;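 note: plate controls were DMSO wells for no effect and wells without enzyme for full effect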
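LDH5 2 nM; NADH 0.06 mM, pyruvate 0.2 mM; 200 mM Tris pH 7.4, EDTA, Tween-20; 5 min RT. Detection: diaphorase 0.133 mg/mL + resazurin 37 µM, fluorescence ex540/em590 at 0 and 20 min; normalized to enzyme-free and DMSO wells.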
IL1B secr inh: inflammasome signaling inhibition, IL-1 beta readout; THP-1 LPS/ATP IL-1B secretion, AlphaLISA, 16 h; stronger effect = lower value; hit rate 4.7% among 360,000; activity change, % at 57.5 µM; in the data active = activity change below about -50%; inconclusive = mostly about -30% to -49%
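Secreted IL-1B measured by AlphaLISA bead assay after 16 h compound exposure of THP-1 cells; compounds (final up to 57.5 uM) added 1 h before LPS (250 ng/mL) and ATP (1.25 mM) stimulation; lower signal means less secretion.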
RORg inh: inhibitors of mouse ROR gamma transcriptional activity; hit rate 5.4% among 310,000; Drosophila S2 Gal4-RORgamma UAS-luciferase reporter, 20 h; P51450; AID 2551; Potency, µM (series often up to 53.6 µM), without a hit: at the highest dose activity change, negative = inhibition, hits mostly inhibitors; note: potency is the fitted concentration of half-maximal effect; nearly all actives have a fitted effect of over 60% in size
Target sequence (P51450 whole entry, looked up, the tested form may be a part): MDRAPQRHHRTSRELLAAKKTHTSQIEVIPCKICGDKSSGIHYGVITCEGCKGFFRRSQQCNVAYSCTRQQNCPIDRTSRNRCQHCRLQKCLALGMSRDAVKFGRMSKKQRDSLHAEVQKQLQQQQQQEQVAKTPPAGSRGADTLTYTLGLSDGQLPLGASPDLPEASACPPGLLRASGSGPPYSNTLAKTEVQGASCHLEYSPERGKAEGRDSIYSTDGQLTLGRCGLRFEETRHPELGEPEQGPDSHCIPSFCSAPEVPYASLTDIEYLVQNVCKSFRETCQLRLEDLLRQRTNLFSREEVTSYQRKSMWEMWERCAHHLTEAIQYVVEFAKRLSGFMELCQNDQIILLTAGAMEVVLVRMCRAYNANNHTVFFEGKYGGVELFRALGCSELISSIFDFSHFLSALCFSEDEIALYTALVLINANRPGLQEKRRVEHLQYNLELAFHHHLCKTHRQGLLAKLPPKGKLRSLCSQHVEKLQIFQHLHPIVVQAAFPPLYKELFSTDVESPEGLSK
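Schneider cells (Drosophila), stable Gal4 DBD–ROR gamma + UAS-luc; 1 hr cmpd preincubation; Cu2+ induction 700 uM final; 20 hr ambient; luminescence.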
Gal4-VP16 FLuc: inhibits Gal4-VP16 luciferase reporter, ROR gamma counter-screen. hit rate 3.5% among 310,000. Potency, µM (doses to about 53.6 µM), for inactives: top-dose activity, negative = inhibition, actives largely listed as inhibitors. Drosophila S2 Gal4-VP16 UAS-luciferase, luminescence, 20 h. AID 2546;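 note: Gal4-VP16 expression switched on by copper sulfate through the metallothionein promoter; potency is the fitted concentration of half-maximal effect; nearly all actives have a fitted effect of over 50% in size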
DT40 TDP1 CPT: growth inhibition of DT40 Tdp1-/-;hTDP1 cells with camptothecin (screen for TDP1 inhibitors); hit rate 12% among 420,000; Potency, µM (titrated, usually from 46.2 µM), inactives show at the top dose activity change, negative = growth inhibition, usual class: inhibitors; chicken DT40 Tdp1-/-;hTDP1 cells + 20 nM CPT, ATP luminescence, 48 h; note: potency is the fitted concentration of half-maximal effect; nearly all actives have a fitted effect of over 55% in size
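Cell growth measured by CellTiter-Glo luminescence after a minimum 48 h, 37 C compound exposure with 20 nM CPT in Tdp1-knockout DT40 cells stably expressing hTDP1, seeded 400/well; qHTS titration format.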
TDP1 cell noCPT: qHTS for Inhibitors of human tyrosyl-DNA phosphodiesterase 1 (TDP1): qHTS in cells in absence of CPT; hit rate 15% among 420,000; DT40 Tdp1-/- hTDP1 cells, no CPT, ATP luminescence, 48 h; Potency, µM (series often up to 46.2 µM), for the others: at the top dose activity change, negative = growth inhibition, usual class: inhibitors; note: potency is the fitted concentration of half-maximal effect; nearly all actives have a fitted effect of over 55% in size
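Readout: luminescence from CellTiter-Glo after 30 min in the dark at RT. Cells: DT40 Tdp1-/- with stable hTDP1, 400/well. Exposure: compounds alone, ≥48 hr, 37 °C.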
Starred values were filed as active, the others as inactive. Unless noted, calls come from the whole dose curve; as a rule, active = well fitted curve in the direction sought with a large enough effect; inconclusive = small, poorly fitted or top-dose-only effect, or another doubt; inactive = no such curve, though single readings can be large; an effect the other way counts as inactive or inconclusive. Unless noted, % is set by controls: 0 for no effect and ±100 for the full control effect.

Cc1ccc(CN(C)C(C)c2ccc(S(C)(=O)=O)cc2)cc1 (configuration not stated) was read as LDHA block -8.9.
Screening O=C(/C(=C/O)N=Nc1ccccc1)c1ccncc1 returned LDHA block -5.4, IL1B secr inh 6.7, RORg inh -25.8%, Gal4-VP16 FLuc 12.8%, DT40 TDP1 CPT inconclusive and TDP1 cell noCPT inconclusive.
For CC(=O)c1cc(C(C)(C)C)c(O)c(C(C)(C)C)c1 the results were LDHA block 6.6.
Screening O=[N+]([O-])c1ccc(O)c(-c2nc(-c3ccccc3)c(-c3cccs3)[nH]2)c1 returned LDHA block -6.6, IL1B secr inh -3.6, RORg inh -89.0%, Gal4-VP16 FLuc 11.2µM*, DT40 TDP1 CPT 20.6µM* and TDP1 cell noCPT 18.4µM*.
Screening CC(C)C[C@H]1CNC(=S)N1CC1CCN(CC2CCCC2)CC1 returned LDHA block -10.1, IL1B secr inh 13.6, DT40 TDP1 CPT -27.9% and TDP1 cell noCPT -11.7%.
For C=CCN1C(=O)C(CC(=O)Nc2ccc(OCC)cc2)N(Cc2ccccn2)C1=S (configuration not stated) the results were LDHA block 3.5, IL1B secr inh -14.8, RORg inh inconclusive, Gal4-VP16 FLuc -2.7%, DT40 TDP1 CPT -6.5% and TDP1 cell noCPT inconclusive.
For O=C(CCC(=O)c1ccc(F)cc1)Nc1ccc(Cl)cc1 the results were LDHA block -3.9, DT40 TDP1 CPT 2.0% and TDP1 cell noCPT -14.7%.
`CCc1ccc(NC(=O)CC2C(=O)N(c3cccc(OC)c3)C(=O)N2C2CCCC2)cc1` (configuration not stated) gave LDHA block -10.2, DT40 TDP1 CPT 16.4µM* and TDP1 cell noCPT inconclusive.
`COc1cc(C#N)ccc1OCC(=O)NC(=O)NCc1ccccc1` gave LDHA block -12.2.
`Cc1cccc(-n2c(Cc3ccccc3)n[nH]c2=S)c1` gave LDHA block -1.6, IL1B secr inh 9.7, RORg inh 3.98µM*, Gal4-VP16 FLuc 14.1µM*, DT40 TDP1 CPT 6.2% and TDP1 cell noCPT -0.3%.
For Cc1nn(-c2ccc(F)cc2)c2nc(N)c(C#N)c(-c3cccs3)c12 the results were LDHA block -0.3, IL1B secr inh 9.5, RORg inh 31.6%, Gal4-VP16 FLuc -16.6%, DT40 TDP1 CPT 23.1µM* and TDP1 cell noCPT 13µM*.
Screening CCCCNc1oc(/C=C/c2ccc(OC)c(OC)c2)nc1C#N returned LDHA block -2.5.
Screening CSc1ccc(COC(=O)c2cc([N+](=O)[O-])ccc2N2CCOCC2)cc1 returned LDHA block -0.8, IL1B secr inh -9.2, DT40 TDP1 CPT 0.0411µM* and TDP1 cell noCPT 0.0259µM*.
`COc1ccc(-c2nnc(Nc3nc4c(OC)cccc4s3)o2)c(OC)c1` gave LDHA block -0.3, IL1B secr inh -3.3, RORg inh 1.58µM*, Gal4-VP16 FLuc inconclusive, DT40 TDP1 CPT 4.61µM* and TDP1 cell noCPT 4.11µM*.
For O=C(Nc1cc([N+](=O)[O-])ccc1O)c1cccc(NC(=O)c2ccco2)c1 the results were LDHA block -45.4*, IL1B secr inh 65.6, RORg inh 29.4%, Gal4-VP16 FLuc -4.7%, DT40 TDP1 CPT -2.2% and TDP1 cell noCPT -33.2%.
`O=C(CN1C(=O)NC2(CCCc3ccccc32)C1=O)N1CCc2ccccc2C1` (configuration not stated) gave LDHA block -6.6, IL1B secr inh -5.1, RORg inh 5.6%, Gal4-VP16 FLuc -5.2%, DT40 TDP1 CPT inconclusive and TDP1 cell noCPT 20.6µM*.

Source: PubChem (National Center for Advancing Translational Sciences (NCATS))
